Potency, outcome and max activation data for eight compounds are collected here from PubChem BioAssay (Tox21).

The nature of assay [1]: qHTS assay to identify small molecule agonists of the estrogen receptor alpha (ER-alpha) signaling pathway in the presence of an antagonist - cell viability counter screen (AID 1259386).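 Also: series mostly up to about 92 µM; cells exposed to compounds for 22 h at 37 °C before the viability read; nearly all actives have a fitted effect of over 30% in size.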 The method, boiled down:
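Cell viability in VM7Luc4E2 cells (endogenous full-length ER-alpha) measured by CellTiter-Fluor fluorescence in the same wells as the luciferase screen. Cells pre-cultured 5 days in charcoal-stripped serum, then treated 22 h with compounds at 15 concentrations plus 10.0nM ICI-182,780.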

For assay [2], the target named is Progesterone receptor (Homo sapiens) (UniProt P06401). Briefly: qHTS assay to identify small molecule agonists of the progesterone receptor (PR) signaling pathway (AID 1346784; calls by dose curve; also: nearly all actives have a fitted effect of over 30% in size). A digest of the protocol: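 Reporter assay, GripTite PR-UAS-bla HEK 293T cells: 16 hr exposure to DMSO-dissolved compounds at 37C, 5% CO2, in steroid-depleted (2% charcoal-stripped FBS) medium; beta-lactamase measured by FRET fluorescence.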
In general terms: qHTS replaces the single test concentration by a dilution series.

The target is the same in assay [3]. Briefly: qHTS assay to identify small molecule antagonists of the progesterone receptor (PR) signaling pathway (AID 1346795; active = well fitted inhibition curve with a large enough effect in the signal ratio in the repeat runs, not every such curve was filed as active; the % refers to the signal ratio). A digest of the protocol:
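Stimulus R5020 at 1 nM final; cells HEK293T PR-UAS-bla; medium with 2% charcoal-stripped FBS; compound exposure 16 hr at 37C, 5% CO2; detection by FRET beta-lactamase substrate, 2 hr, room temperature.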

Assay [4] can be described thus: qHTS assay to identify small molecule antagonists of the progesterone receptor (PR) signaling pathway - cell viability counter screen (AID 1346798). Also: series mostly up to about 92 µM; nearly all actives have a fitted effect of over 50% in size. A digest of the protocol: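 In the same plates used for the beta-lactamase readout, cell viability of compound- and R5020-treated PR-UAS-bla HEK293T cells (16 hr, 37C) was assessed by CellTiter-Glo luminescence.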
Assay [5] in a line: qHTS assay to identify small molecule agonists of the progesterone receptor (PR) signaling pathway - cell viability counter screen (AID 1346799; calls by dose curve; also: nearly all actives have a fitted effect of over 45% in size). The method, boiled down:
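Multiplexed viability read: CellTiter-Glo luminescence, 30 min RT, following LiveBLAzer FRET measurement on PR-UAS-bla HEK293T cells exposed to compounds 16 hr.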

Assay [6] is described as follows: qHTS assay to identify small molecule antagonists of the TGF-beta/Smad signaling pathway - cell viability counter screen (AID 1346824). Also: nearly all actives have a fitted effect of over 50% in size. The method, boiled down: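 Cytotoxicity counter-screen run in the same wells as the beta-lactamase Smad reporter read: CellTiter-Glo luminescence after 30 min at room temperature. HEK 293T SBE-bla cells had 5 hr compound exposure at 37 C with TGF-beta1 (0.25 ng/mL stock).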

A short description of assay [7]: qHTS assay to identify small molecule agonists of the TGF-beta/Smad signaling pathway - cell viability counter screen (AID 1346829). Also: top concentration of the series differs between compounds; nearly all actives have a fitted effect of over 45% in size. A digest of the protocol:
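Compound-treated SBE-bla HEK 293T cells (5 hr, 37 C) were assessed for viability with CellTiter-Glo in parallel with the reporter read.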

Assay [8] is described as follows: qHTS assay to identify small molecule agonists of the TGF-beta/Smad signaling pathway (AID 1346859; active = well fitted activation curve with a large enough effect in the signal ratio in the repeat runs, not every such curve was filed as active; the % refers to the signal ratio; also: series mostly up to about 77 µM). The method, boiled down: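 Screening used HEK 293T SBE-bla cells at 4,000/well. Test agents: 5 hr, 37 C. Detection: FRET substrate, 2 hr RT, then excitation 405 nm with emissions at 460 and 530 nm.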
The target in assay [9] is Thyrotropin-releasing hormone receptor (Homo sapiens) (UniProt P34981). Briefly: qHTS assay to identify small molecule agonists of the thyrotropin-releasing hormone receptor (TRHR) signaling pathway (AID 1346891; calls by dose curve; also: series mostly up to about 58 µM). A digest of the protocol: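 Readout was intracellular calcium fluorescence in TRHR-Hek293 cells. Cells were incubated 18 h, dye-loaded 2 h at 37 °C, and treated with compound in agonist mode.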

The nature of assay [10]: Human pregnane X receptor (PXR) small molecule agonists, qHTS cell viability counter screen (AID 1346977). Also: nearly all actives have a fitted effect of over 50% in size. A digest of the protocol: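 In each well, the PXR reporter HepG2 line was checked for viability: CellTiter-Fluor reagent added 23hr post-dosing, fluorescence read after 1hr incubation at 37C.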
Assay [11] can be described thus: Caspase-3/7 induction in CHO-K1 cells by small molecules, qHTS cell viability counter screen (AID 1346979). Also: nearly all actives have a fitted effect of over 35% in size. Also: potency is read from the fitted curve at half-maximal effect. The method, boiled down: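 Following a 5hr settling period, CHO-K1 cells at 1,500 per well received DMSO-dissolved compounds. Cell viability was quantified 16hr later by CellTiter-Fluor fluorescence, measured after 1hr with reagent at 37C.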
A short description of assay [12]: Caspase-3/7 induction in CHO-K1 cells by small molecules, qHTS assay (AID 1346980). Also: nearly all actives have a fitted effect of over 15% in size. The method, boiled down:
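Luminescent Caspase-Glo 3/7 read (30min, room temperature) quantified apoptosis induction. Cells were wild-type CHO-K1, treated with compound for 17hr at 37 C and 5% CO2.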

Assay [13] in a line: Caspase-3/7 induction in HepG2 cells by small molecules, qHTS cell viability counter screen (AID 1346981). Also: series mostly up to about 92 µM; nearly all actives have a fitted effect of over 30% in size. A digest of the protocol: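 Wild-type HepG2 cells, 2,000/well, settled 5 hr at 37 C, 5% CO2 before compound addition. Viability read by CellTiter-Fluor fluorescence, reagent added after 16 hr compound exposure, then 1 hr at 37C, in the same wells as the caspase read.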

For assay [14], the target named is Nuclear receptor subfamily 1 group I member 2 (Homo sapiens) (UniProt O75469). Briefly: Human pregnane X receptor (PXR) small molecule agonists, qHTS assay (AID 1346982). Also: nearly all actives have a fitted effect of over 35% in size. Also: potency is read from the fitted curve at half-maximal effect. A digest of the protocol: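 PXR-Luc HepG2 reporter cells (CYP3A4-driven luciferase) in 5% charcoal-stripped FBS medium, plated 5 h before compound addition, then treated 24 h at 37C. Luciferase read by ONE-Glo luminescence after 30 min at room temperature.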

The target in assay [15] is Cytochrome P450 2D6 (Homo sapiens) (UniProt P10635). Briefly: Cytochrome P450 Family 2 Subfamily D Member 6 (CYP2D6) small molecule antagonists: luciferase reporter qHTS assay (AID 1671196). Also: nearly all actives have a fitted effect of over 50% in size. Also: potency is read from the fitted curve at half-maximal effect. The method, boiled down: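 Cell-free P450-Glo system: CYP2D6 with proluciferin substrate was pre-incubated with compound for 10 min, then reacted with NADPH regeneration for 1 h at room temperature. Luciferin product was detected after 20 min, and data were reported as relative luminescence units.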
On the technique in general: A reporter such as luciferase makes a cellular process visible.

Assay [16] in a line: Caspase-3/7 induction in HepG2 cells by small molecules, qHTS assay (AID 1346978). Also: nearly all actives have a fitted effect of over 15% in size. The method, boiled down: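 Caspase-3/7 induction was measured by Caspase-Glo 3/7 luminescence (30 min, room temperature) after a 17 hr compound exposure of wild-type HepG2 cells seeded at 2,000 per well and pre-incubated 5 hr.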
Assay [17] concerns the target Nuclear receptor subfamily 1 group I member 2 (Rattus norvegicus) (UniProt Q9R1A7). Briefly: Rat pregnane X receptor (rPXR) activation by small molecules, qHTS assay (AID 1346983). Also: nearly all actives have a fitted effect of over 20% in size. To be noted: rPXR luciferase reporter cells, One-Glo luminescence, 24 h; max activation: stronger effect = higher value. A digest of the protocol:
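Luminescent readout (One-Glo luciferase, 30 min room temperature) followed 24 hr compound treatment at 37 C of rPXR cells plated 2,000 per well and preincubated 5hr; qHTS format with compounds delivered in DMSO.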

Assay [18] concerns the target Nuclear receptor subfamily 1 group I member 2 (Homo sapiens) (UniProt O75469). Briefly: CYP3A4 induction through human pregnane X receptor (PXR) by small molecules, qHTS assay (AID 1346984). Also: nearly all actives have a fitted effect of over 40% in size. The method, boiled down: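 DPX-2 HepG2 cells carrying a PXR response element and CYP3A4-promoter luciferase construct, treated with compounds 24 hr at 37C. Then P450-Glo CYP3A4 Luciferin-IPA substrate (3uM final) for 3 hr at 37C, One-Glo added, luminescence read.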

The target is the same in assay [19]. Briefly: Human pregnane X receptor (PXR) activation by small molecules, qHTS assay (AID 1346985). Also: nearly all actives have a fitted effect of over 40% in size. A digest of the protocol: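 DPX-2 cells (HepG2 co-transfected with a PXR response element and a CYP3A4-promoter luciferase construct) were seeded at 2,000 per well, rested 5 hr at 37C, then exposed to DMSO-dissolved compounds for 24 hr. Activation was read as luciferase luminescence.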

Values joined by “and” are separate entries in the source; they are usually repeats but may differ in a detail not shown here. Equal values may be shown once. Inconclusive results are not listed. The source holds several records for some structures; these can differ, active in one and inactive in another. Active and inactive are the calls of the source. Unless noted, calls follow the shape of the dose curve; as a rule, active = well fitted curve in the direction sought with a large enough effect in the repeat runs; inconclusive = weak or mixed curves; inactive = no such curve, though single readings can be large; an effect the other way counts as inactive or inconclusive.
% is scaled to controls: 0 for no effect and ±100 for the full control effect.

Nuclear receptor subfamily 1 group I member 2 (Homo sapiens), sequence (O75469 whole entry, looked up): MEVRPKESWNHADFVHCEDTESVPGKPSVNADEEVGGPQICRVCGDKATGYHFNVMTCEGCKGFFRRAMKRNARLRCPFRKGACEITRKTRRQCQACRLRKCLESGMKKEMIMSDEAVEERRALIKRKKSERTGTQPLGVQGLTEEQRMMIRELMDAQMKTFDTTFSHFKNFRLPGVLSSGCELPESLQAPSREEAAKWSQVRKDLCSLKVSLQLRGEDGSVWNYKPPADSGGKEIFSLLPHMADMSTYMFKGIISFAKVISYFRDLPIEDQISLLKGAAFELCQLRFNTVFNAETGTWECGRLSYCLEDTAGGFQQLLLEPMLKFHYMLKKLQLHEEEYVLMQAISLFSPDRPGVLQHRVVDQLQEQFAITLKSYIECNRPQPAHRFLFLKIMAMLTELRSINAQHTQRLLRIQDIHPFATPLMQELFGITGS
Cytochrome P450 2D6 (Homo sapiens), sequence (P10635 whole entry, looked up): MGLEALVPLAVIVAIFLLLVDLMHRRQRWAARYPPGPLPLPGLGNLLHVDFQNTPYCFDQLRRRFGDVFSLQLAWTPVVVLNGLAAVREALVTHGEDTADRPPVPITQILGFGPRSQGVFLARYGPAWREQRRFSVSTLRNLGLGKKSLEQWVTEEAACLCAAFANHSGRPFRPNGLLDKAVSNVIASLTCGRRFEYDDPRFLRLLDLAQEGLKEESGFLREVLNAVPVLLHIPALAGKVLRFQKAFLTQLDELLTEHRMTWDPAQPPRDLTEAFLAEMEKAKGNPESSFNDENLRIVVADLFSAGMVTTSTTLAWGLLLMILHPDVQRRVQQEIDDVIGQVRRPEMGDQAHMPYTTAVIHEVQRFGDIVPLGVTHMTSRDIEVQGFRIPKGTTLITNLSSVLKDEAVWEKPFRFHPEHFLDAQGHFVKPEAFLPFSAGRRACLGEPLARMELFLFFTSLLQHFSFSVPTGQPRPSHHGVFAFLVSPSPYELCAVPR
Progesterone receptor (Homo sapiens), sequence (P06401 whole entry, looked up): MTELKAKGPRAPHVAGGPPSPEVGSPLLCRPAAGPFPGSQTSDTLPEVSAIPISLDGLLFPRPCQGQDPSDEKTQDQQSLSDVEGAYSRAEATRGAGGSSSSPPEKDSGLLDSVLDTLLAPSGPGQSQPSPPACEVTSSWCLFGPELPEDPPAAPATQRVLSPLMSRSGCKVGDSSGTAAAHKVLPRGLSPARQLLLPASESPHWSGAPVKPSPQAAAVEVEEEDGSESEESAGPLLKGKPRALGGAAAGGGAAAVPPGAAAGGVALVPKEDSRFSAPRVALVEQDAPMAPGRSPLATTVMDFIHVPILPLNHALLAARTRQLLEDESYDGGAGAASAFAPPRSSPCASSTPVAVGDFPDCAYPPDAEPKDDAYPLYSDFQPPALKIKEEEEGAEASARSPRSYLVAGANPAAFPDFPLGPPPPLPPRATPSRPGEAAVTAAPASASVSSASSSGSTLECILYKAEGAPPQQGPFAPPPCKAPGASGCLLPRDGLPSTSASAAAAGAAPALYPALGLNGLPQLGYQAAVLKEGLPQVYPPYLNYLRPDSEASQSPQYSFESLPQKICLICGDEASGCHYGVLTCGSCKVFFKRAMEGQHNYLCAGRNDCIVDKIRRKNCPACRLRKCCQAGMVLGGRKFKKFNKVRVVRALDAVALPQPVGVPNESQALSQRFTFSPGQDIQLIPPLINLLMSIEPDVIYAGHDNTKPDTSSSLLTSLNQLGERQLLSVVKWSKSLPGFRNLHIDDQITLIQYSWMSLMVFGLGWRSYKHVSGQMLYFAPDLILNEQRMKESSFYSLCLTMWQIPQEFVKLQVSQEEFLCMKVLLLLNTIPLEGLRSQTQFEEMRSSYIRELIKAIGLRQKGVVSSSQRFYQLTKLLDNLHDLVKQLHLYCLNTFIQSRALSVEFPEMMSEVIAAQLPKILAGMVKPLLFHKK
Thyrotropin-releasing hormone receptor (Homo sapiens), sequence (P34981 whole entry, looked up): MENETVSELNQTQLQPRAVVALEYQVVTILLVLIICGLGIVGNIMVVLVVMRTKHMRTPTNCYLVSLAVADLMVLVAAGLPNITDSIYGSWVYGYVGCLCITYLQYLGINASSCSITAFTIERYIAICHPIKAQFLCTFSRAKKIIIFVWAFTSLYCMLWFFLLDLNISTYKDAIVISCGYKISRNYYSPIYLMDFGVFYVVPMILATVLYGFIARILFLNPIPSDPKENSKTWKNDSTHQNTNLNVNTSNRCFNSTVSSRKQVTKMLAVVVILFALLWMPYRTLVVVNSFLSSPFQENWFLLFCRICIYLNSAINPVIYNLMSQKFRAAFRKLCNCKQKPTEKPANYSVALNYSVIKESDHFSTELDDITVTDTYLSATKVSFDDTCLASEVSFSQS
Nuclear receptor subfamily 1 group I member 2 (Rattus norvegicus), sequence (Q9R1A7 whole entry, looked up): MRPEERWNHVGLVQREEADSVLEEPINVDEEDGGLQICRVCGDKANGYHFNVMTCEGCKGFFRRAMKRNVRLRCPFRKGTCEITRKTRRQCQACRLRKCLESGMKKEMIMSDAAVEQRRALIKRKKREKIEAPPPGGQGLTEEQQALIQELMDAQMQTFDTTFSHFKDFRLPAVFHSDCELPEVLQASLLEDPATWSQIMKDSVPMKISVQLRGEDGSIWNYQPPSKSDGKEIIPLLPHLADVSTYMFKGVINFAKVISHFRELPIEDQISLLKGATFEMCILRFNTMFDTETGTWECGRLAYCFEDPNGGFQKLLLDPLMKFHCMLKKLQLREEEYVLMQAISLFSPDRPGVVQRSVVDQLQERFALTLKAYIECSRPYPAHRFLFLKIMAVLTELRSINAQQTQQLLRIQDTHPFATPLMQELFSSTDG

For `CC(=O)OC/C=C(C)/C=C/C=C(C)/C=C/C1=C(C)CCCC1(C)C`, the Potency result in [1], in [2], in assay [3], in assay [4], in assay [5] and in [6] was “inactive” throughout. The Potency result in assay [7], in [9], in assay [10] and in assay [13] was “inactive” in each case. Further, the result in [8] and in [12] was inactive. Also, the Potency in assay [11] was 66.9 µM (active) and 68.6 µM (active) and inactive; in [14], 59.6 µM (active) and 34.4 µM (active) and 15 µM (active); in assay [15], 34.7 µM (active) and inactive.

As for `CCn1cc(C(=O)O)c(=O)c2ccc(C)nc21`, the Potency result in [1], in assay [2], in assay [3], in assay [4], in assay [5] and in [6] was “inactive” throughout. Besides, the Potency entry in assay [7], in assay [9], in assay [10], in assay [11], in assay [13] and in [14] was “inactive” in each case. Besides, in assay [15], the Potency entry was “inactive”. Besides, the compound was classed as inactive in [8] and in [12].

Regarding `Cc1cccc(C)c1O`, the Potency entry in assay [1], in [2], in assay [3], in [4], in assay [5] and in assay [6] was “inactive” in each case. The Potency entry in assay [7], in assay [9], in [10], in assay [11], in [13] and in [14] was “inactive” throughout. Moreover, the Potency entry in assay [15] was “inactive”. The call in assay [8] and in assay [12] was inactive.

Consider `C1CNCCN1`, for which the Potency entry in assay [1], in [2], in [3], in [4], in assay [5] and in [6] was “inactive” in each case. For the same compound, the Potency entry in assay [7], in assay [9], in assay [10], in assay [13] and in assay [14] was “inactive” each time. The compound was classed as inactive in [8] and in assay [12]. Besides, the Potency in assay [11] is 44.6 µM (active) and inactive; in [15], 32.6 µM (active) and inactive and 2.03 µM (active).

For the compound `c1ccc2[nH]c(-c3cscn3)nc2c1`, the Potency entry in assay [1], in [2], in [3], in assay [4], in assay [5] and in assay [6] was “inactive” in each case. Moreover, the Potency result in assay [7], in assay [9], in [10], in assay [16], in assay [11] and in [13] was “inactive” throughout. For the same compound, the call in assay [8] and in [12] was inactive. Besides, the Potency in assay [14] is 30.8 µM (active) and 770 nM (active) and 6.68 µM (active); in [15], 39.9 µM (active) and 38.9 µM (active).

`CC(C)CC(C)CC(O)CC(C)C` (stereo not given): the Potency entry in assay [1], in [2], in assay [3], in [4], in assay [5] and in [6] was “inactive” each time. Moreover, the Potency result in [7], in [9], in assay [10], in assay [11], in assay [13] and in [14] was “inactive” in each case. Further, the Potency result in assay [15] is “inactive”. The result in assay [8] and in [12] was inactive.

On to `CCCCCCCCCCCCCC(=O)OC(C)C`, for which the Potency entry in [1], in assay [2], in assay [3], in [4], in assay [5] and in assay [6] was “inactive” throughout. For the same compound, the Potency entry in [7], in assay [10], in assay [16], in [11], in assay [13] and in assay [14] was “inactive” throughout. In addition, the Potency entry in assay [18], in assay [19] and in [15] was “inactive” throughout. The compound was classed as inactive in assay [8] and in [12]. In addition, the max activation in assay [17] was -1.74% (inactive).

Turning to `CN(C)Cc1cc(CN(C)C)c(O)c(CN(C)C)c1`, the Potency entry in assay [1], in assay [2], in [3], in assay [4], in assay [5] and in [6] was “inactive” throughout. The Potency entry in assay [7], in assay [9], in assay [10], in [16], in assay [11] and in assay [13] was “inactive” throughout. Also, the Potency entry in [14] is “inactive”. For the same compound, the compound was classed as inactive in assay [8] and in assay [12]. For the same compound, in assay [15], the Potency was 79.6 µM (active) and inactive.
